Results taken from PubChem BioAssay (EPA / NIEHS).
Inconclusive results are not listed. Active and inactive are the calls of the source. How the source made its calls: active means hit-call score of the fitted dose curve at least 0.9, where 1 is the maximum; inconclusive means response in the unintended direction; inactive means score below 0.9.

What was measured:
[1] = TOX21_p53_BLA_p2_viability: Viability Assessment in the Tox21 HCT-116 p53 Agonism Beta-lactamase Assay, Phase 2 (AID 2283591);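 further: compound exposure lasted 16 h at 37 °C; actives lower the ATP signal meaning cytotoxicity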
Summary of the method: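 Cytotoxicity readout: CellTiter-Glo ATP luminescence, 30 min at room temperature, after the beta-lactamase read. Cells were HCT116 exposed 16 h at 37C to compounds pin-transferred at 217-fold dilution from DMSO stocks.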

[2] = target: Cellular tumor antigen p53 (Homo sapiens) (UniProt P04637); assay: TOX21_p53_BLA_p3_ratio: Tox21 HCT-116 p53 Agonism Beta-lactamase Assay, Ratio, Phase 3 (AID 2283596)
Summary of the method: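 Cells were seeded at 4000/well, rested 5 h at 37C, then dosed with DMSO compound solutions (217-fold dilution) for 16 h. CCF4-AM substrate was loaded for 2 h at room temperature, and the 460/530 nm emission ratio was fitted for gain of signal versus DMSO.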

[3] = TOX21_p53_BLA_p4_viability: Viability Assessment in the Tox21 HCT-116 p53 Agonism Beta-lactamase Assay, Phase 4 (AID 2283597);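 further: hits lower the luminescence signal meaning cytotoxicity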
Summary of the method: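 In this multiplexed secondary endpoint, HCT116 cells (4000 per well, compound at 5 h, 16 h treatment) received CellTiter-Glo after the beta-lactamase read. Luminescence after 30 min RT reflects ATP, and falling signal marks cytotoxicity.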

[4] = target: Cellular tumor antigen p53 (Homo sapiens) (UniProt P04637); assay: TOX21_p53_BLA_p4_ratio: Tox21 HCT-116 p53 Agonism Beta-lactamase Assay, Ratio, Phase 4 (AID 2283601)
Summary of the method: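 Signal is the blue/green (460nm/530nm) ratio of cleaved versus uncleaved CCF4-AM substrate, read after 2 h substrate loading. Cells were HCT116 carrying the p53-responsive beta-lactamase reporter, dosed 16 h at 37C, 5% CO2; CellTiter-Glo measured in parallel.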

[5] = target: Cellular tumor antigen p53 (Homo sapiens) (UniProt P04637); assay: TOX21_p53_BLA_p5_ratio: Tox21 HCT-116 p53 Agonism Beta-lactamase Assay, Ratio, Phase 5 (AID 2283599)
Summary of the method: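 Beta-lactamase reporter ratio (blue 460 nm over green 530 nm, 405 nm excitation) after 2 h CCF4-AM loading, in HCT-116 cells exposed 16 h at 37 C to compounds pinned at 217-fold dilution. Increases relative to DMSO baseline scored.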

[6] = TOX21_p53_BLA_p5_viability: Viability Assessment in the Tox21 HCT-116 p53 Agonism Beta-lactamase Assay, Phase 5 (AID 2283600)
Summary of the method: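 Here cell health was gauged by ATP levels in wells holding 4000 cells, each treated 16 h with DMSO-delivered compounds at 217-fold dilution; reduced luminescence marked toxicity.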

Measured: AC50

Cellular tumor antigen p53 (Homo sapiens), sequence (P04637 whole entry, looked up): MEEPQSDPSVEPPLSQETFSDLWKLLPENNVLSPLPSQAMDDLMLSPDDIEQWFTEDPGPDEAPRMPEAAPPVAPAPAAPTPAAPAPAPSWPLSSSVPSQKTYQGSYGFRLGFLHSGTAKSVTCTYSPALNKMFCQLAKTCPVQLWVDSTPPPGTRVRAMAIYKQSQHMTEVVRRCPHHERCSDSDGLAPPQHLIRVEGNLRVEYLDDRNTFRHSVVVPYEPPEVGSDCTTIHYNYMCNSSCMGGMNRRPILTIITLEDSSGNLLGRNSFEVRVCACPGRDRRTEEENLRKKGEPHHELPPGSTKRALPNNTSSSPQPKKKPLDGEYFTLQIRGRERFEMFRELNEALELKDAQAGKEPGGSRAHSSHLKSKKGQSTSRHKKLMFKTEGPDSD

O=C(Nc1ccc(O)cc1)c1ccccc1O
inactive: [1] | [2] | [3]

CC[N+](CC)(CCNC(=O)C(=O)NCC[N+](CC)(CC)Cc1ccccc1Cl)Cc1ccccc1Cl
inactive: [1] | [2] | [3] | [4]

O=C(Cc1cccs1)N[C@@H]1C(=O)N2C(C(=O)[O-])=C(C[n+]3ccccc3)CS[C@H]12
not listed: [3]
inactive: all other assays above

Cc1cccc(C)c1NC(=O)C1CCCCN1C (stereo not drawn)
inactive: [1] | [2] | [5] | [6]

CCCCCC
inactive: [1] | [2] | [5] | [4]

Cc1c(I)c(=O)n(-c2ccccc2)n1C
not listed: [3]
inactive: all other assays above

CC[C@H]1OC(=O)[C@H](C)[C@@H](O[C@H]2C[C@@](C)(OC)[C@@H](O)[C@H](C)O2)[C@H](C)[C@@H](O[C@@H]2O[C@H](C)C[C@H](N(C)C)[C@H]2O)[C@](C)(O)C[C@@H](C)[C@@H]2N[C@@H](COCCOC)O[C@@H]([C@H]2C)[C@]1(C)O
not listed: [3]
inactive: all other assays above

Cc1cccc([N+](=O)[O-])c1C(=O)O
inactive: [1] | [2] | [5] | [4]

CC(O)CN(CCCN(C)C)CCCN(C)C (stereo not drawn)
not listed: [3]
inactive: all other assays above

C[C@@]12C(=O)OC(=O)[C@]1(C)C1CCC2O1
active: [4] 2.91 µM
not listed: [3]
inactive: all other assays above

O=C(O)CNC(=O)c1ccccc1I
inactive: [1] | [2] | [5] | [6]

O=C1OC(=O)c2ccccc21
not listed: [5]
inactive: all other assays above

CCC(C(=O)OCCOCCN(CC)CC)c1ccccc1 (stereo not drawn)
inactive: [1] | [2] | [5] | [4]

CNCCc1ccccn1
not listed: [5]
inactive: all other assays above

CC[N+](C)(C)c1cccc(O)c1
inactive: [1] | [2] | [5] | [4]

CCCc1nc(C(C)(C)O)c(C(=O)OCc2oc(=O)oc2C)n1Cc1ccc(-c2ccccc2-c2nn[nH]n2)cc1
inactive: [1] | [2] | [5]

CCOc1ccc(NC(=S)Nc2ccc(OCC)cc2)cc1
inactive: [1] | [2] | [3] | [4]

CCN(CC)CCOC(=O)C(Cc1cccc2ccccc12)CC1CCCO1 (stereo not drawn)
inactive: [1] | [2] | [3] | [4]

COC(=O)C(CN)c1c[nH]c2ccc(OC)cc12 (stereo not drawn)
not listed: [3]
inactive: all other assays above

CCCCCCCCCCCCCCCCSCC(COC)COP(=O)([O-])OCC[N+](C)(C)C (stereo not drawn)
inactive: [1] | [2] | [3] | [4]

CC=CC1=C(C(=O)O)N2C(=O)[C@@H](NC(=O)[C@H](N)c3ccc(O)cc3)[C@H]2SC1
not listed: [3]
inactive: all other assays above

O=C1c2ccccc2C(=O)c2cc(Cl)ccc21
inactive: [1] | [2] | [3] | [6]

C=C[Si](OC(=C)C)(OC(=C)C)OC(=C)C
inactive: [1] | [2] | [5] | [6]

CC(C)CCCC(C)NC(C)C (stereo not drawn)
inactive: [1] | [2] | [5]

CCc1cnc(C(=O)O)c(C(=O)O)c1
inactive: [1] | [2] | [5] | [4]

OCC1(CO)COCOC1
not listed: [3]
inactive: all other assays above

CC[N+](CC)(CC)CCOc1cccc(OCC[N+](CC)(CC)CC)c1OCC[N+](CC)(CC)CC
not listed: [6]
inactive: all other assays above

O=CNNC=O
inactive: [1] | [2] | [5] | [4]

O=C(O)COc1ccc2ccccc2c1
not listed: [3]
inactive: all other assays above

COc1ccc(Br)c(C)c1
inactive: [1] | [2] | [3] | [4]

O=C(Nc1cccc2c(=O)cc(-c3nn[nH]n3)oc12)c1ccc(OCCCCc2ccccc2)cc1
inactive: [1] | [2] | [3] | [6]

O=Cc1cccc([N+](=O)[O-])c1
not listed: [6]
inactive: all other assays above
